# Calls of active or inactive are those of the source. How the source made its calls: active means hit-call score of the fitted dose curve at least 0.9, where 1 is the maximum; inactive means score below 0.9.
# Molecular target: human CYP2E1, CYP2E1 (gene 1571) (UniProt P05181)
# Assay: NVS_ADME_hCYP2E1: NovaScreen (NVS) CYP450-related Enzyme Activity (ADME) Assay for human CYP2E1
# Experimental: NVS_ADME_hCYP2E1 is a biochemical, single-readout assay that uses extracted gene-proteins in a cell-free assay. Measurements were taken 0.5 hour after chemical dosing in a 96-well plate.NVS_ADME_hCYP2E1 is one of one assay component(s) measured or calculated from the NVS_ADME_hCYP2E1 assay. It is designed to make measurements of enzyme activity, a form of enzyme reporter, as detected with fluorescence intensity signals by Fluorescence technology.Data from the assay component NVS_ADME_hCYP2E1 was analyzed into 1 assay endpoint. This assay endpoint, NVS_ADME_hCYP2E1, was analyzed in the positive analysis fitting direction relative to Acetonitrile as the negative control and baseline of activity. Using a type of enzyme reporter, loss-of-signal activity can be used to understand changes in the enzymatic activity as they relate to the gene CYP2E1. Furthermore, this assay endpoint can be referred to as a primary readout, because this assay has produced multiple assay endpoints where this one serves a enzymatic activity function. To generalize the intended target to other relatable targets, this assay endpoint is annotated to the cyp intended target family, where the subfamily is xenobiotic metabolism. […]
# Sequence of human CYP2E1, CYP2E1 (gene 1571) (P05181 whole entry, looked up): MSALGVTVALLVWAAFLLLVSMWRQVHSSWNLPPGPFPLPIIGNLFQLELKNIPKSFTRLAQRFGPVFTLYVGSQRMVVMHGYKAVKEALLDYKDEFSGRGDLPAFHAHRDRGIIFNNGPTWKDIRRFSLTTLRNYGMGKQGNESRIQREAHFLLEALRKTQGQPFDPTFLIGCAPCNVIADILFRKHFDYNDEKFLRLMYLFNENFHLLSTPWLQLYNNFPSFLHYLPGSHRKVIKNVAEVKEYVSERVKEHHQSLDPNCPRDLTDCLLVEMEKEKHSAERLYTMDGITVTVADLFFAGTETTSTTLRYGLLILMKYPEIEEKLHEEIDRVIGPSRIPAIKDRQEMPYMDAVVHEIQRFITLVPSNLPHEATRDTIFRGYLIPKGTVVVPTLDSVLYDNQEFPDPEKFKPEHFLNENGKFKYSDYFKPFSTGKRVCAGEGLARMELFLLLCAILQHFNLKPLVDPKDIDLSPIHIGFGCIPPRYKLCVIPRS
smiles,measurement,value
N#CSCSc1nc2ccccc2s1,AC50,5.32 µM (active)

# — PubChem BioAssay AID2283105 (EPA ToxCast)
